# Sampled rows, rich in hits. Any-hit rate of the full collection: about 13%.
# LASV entry inh: blocks Lassa virus binding to or entry into cells; Lassa virus pseudotype entry inhibition, cell reporter; Potency, µM (highest dose often 37.9 µM), hits mostly inhibitors; hit rate 1.2% among 300,000; calls by dose curve; tested in HEK293 cells; also: nearly all actives have a fitted effect of over 50% in size
# Shiga toxin inh: blocks Shiga toxin action in Vero cells; hit rate 9.2% among 290,000; AID 2315; inhibition, % at 38.7 µM; Vero cells, Shiga toxin protein synthesis inhibition reporter; in the data active = inhibition mostly above about 28%, no sharp cut-off; inactive = mostly below about 43%
# Marburg entry inh: blocks Marburg virus binding to or entry into cells; Potency, µM (series often up to 37.8 µM), usual class: inhibitors; hit rate 1.8% among 300,000; Marburg virus pseudotyped entry inhibition, cell reporter; calls by dose curve; tested in HEK293 cells
# HCV inh: inhibitors of hepatitis C virus infection; hit rate 3.4% among 340,000; Potency, µM (titrated, usually from 41.8 µM), most hits filed as inhibitors; Huh7.5.1 HCVcc-Cre infection, luciferase reporter, 44 h; active = well fitted inhibition curve with a large enough effect; inconclusive = small, poorly fitted or top-dose-only effect, or another doubt; inactive = no such curve, though single readings can be large or run the other way
#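 Seed cells (1,000/well) for 4 h; treat with compound and infect with HCVcc-Cre, moi about 0.5. Incubate 44 h, then detect luciferase activity.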
# Cycloheximide cs: counter-screen hit for Shiga toxin inhibitors, cycloheximide; cell reporter, cycloheximide protein synthesis inhibition counterscreen; max response, %; hit rate 12% among 300,000; AID 2314; in the data active = max response mostly above about 13%, no sharp cut-off; inactive = mostly below about 14%; also: read at 38.3 µM for the half of the compounds with a filed dose
# FMDV inh: foot and mouth disease virus antiviral activity | FMDV antiviral cell-based qHTS | Potency, µM (titrated, usually from 57.9 µM), hits mostly inhibitors | hit rate 1.2% among 410,000 | AID 1159524; calls by dose curve; tested in HEK293T cells; also: read-out not given here; nearly all actives have a fitted effect of over 45% in size
# Numbers stand for hits; - = inactive; ? = inconclusive; . = no result given; + = active, no number.
SMILES,LASV entry inh,Shiga toxin inh,Marburg entry inh,HCV inh,Cycloheximide cs,FMDV inh
Cc1c(C(=O)NCc2ccc3c(c2)OCO3)oc2ccc(S(=O)(=O)N3CCCCCC3)cc12,-,-,13µM,?,-,?
C#CCN(Cc1ccc(OCCC)cc1)S(=O)(=O)c1ccc(Br)cc1F,-,.,.,.,.,.
Cc1noc(C)c1C(=O)N1CCC[C@@]2(CCN(Cc3ccc(C#N)cc3)C2)C1,.,.,.,.,.,-
CC(Sc1nc2c(c(=O)n(C)c(=O)n2C)n1Cc1cc2c(cc1Cl)OCO2)C(=O)O (centres undefined),-,-,-,-,-,-
CCn1c(/C=C/c2ccccc2C)nc2ccccc2c1=O,.,51,.,-,19,-
COC(=O)Nc1ccc2c(c1)OCO2,-,-,-,-,-,-
O=C(CSc1cccs1)Nc1cccc2ccccc12,-,+,-,-,50,-
Cc1ccccc1CNC(=O)c1ccc2ccccc2n1,?,-,-,-,-,-
c1ccc(OCCCc2nc(-c3ccccn3)no2)cc1,-,42.3,-,-,33.9,-
COCC(C)N=C1NN=C(c2ccc(NC(C)=O)cc2)CS1 (centres undefined),-,-,-,-,22.0,-
O=C(NCC(c1ccco1)N1CCc2ccccc21)c1cccc([N+](=O)[O-])c1 (centres undefined),5.6µM,.,?,-,.,-
N#Cc1ccsc1NC(=O)CSc1nnc(-c2ccccc2)o1,-,87,-,-,31,-
Fc1ccc([C@@H]2Nc3ccccc3[C@@H]3C=CC[C@@H]32)cc1,-,.,?,.,.,-
Cc1cc(C)nc(NS(=O)(=O)c2ccc(Br)s2)c1,.,-,.,-,-,-
Cc1ccc(NC(=O)CCOc2ccccc2)cc1,-,62,.,-,54,-
NNC(=O)c1cccc(Cn2cc(Br)c([N+](=O)[O-])n2)c1,.,-,.,-,-,-
CN(C)c1ccc(C2Nc3ccccc3C(=O)N2CCCN2CCOCC2)cc1 (centres undefined),.,43,.,-,31,2.8µM
COc1ccc(C)cc1NC(=O)n1ncc2c(C)cccc21,.,-,.,-,-,-
O=C(O)C1CC=CCC1C(=O)Nc1ccc2c(c1)OCCO2 (centres undefined),-,36.2,-,-,60.8,-
Cn1nnc(NC(=O)c2ccccc2F)n1,-,-,-,-,-,-
Cc1scc(C(=O)N/N=C/c2ccsc2)c1C,?,52.1,?,-,83.6,-
CCCN(CCC)S(=O)(=O)c1cc(CN2C(=O)c3cccnc3C2=O)ccc1OC,.,-,.,-,-,-
Cc1ccc(-n2ncc3c(NCc4ccco4)ncnc32)c(C)c1,.,-,.,-,15.9,-
O=C(NNC(=O)c1csc(-c2cccnc2)n1)c1ccccc1,-,-,-,-,30,-
O=C1c2ccccc2C(=O)N1CCCc1nc(-c2ccc(Cl)cc2)no1,.,-,.,-,-,-
SMILES,LASV entry inh,Shiga toxin inh,Marburg entry inh,HCV inh,Cycloheximide cs,FMDV inh
c1ccc2c(CNc3ccc(CNc4ncn[nH]4)cc3)cccc2c1,-,+,-,-,23,?
Cc1ccc(NS(=O)(=O)c2ccc(Br)s2)nc1,-,-,-,3.5µM,-,-
Fc1ccc(NC(=S)NC2CCCCC2)c(F)c1F,-,-,-,-,-,-
C=C(C)Cn1cnc2c(oc3nc4c(cc32)CCCC4)c1=O,.,46,.,-,33,-
Cc1scc(C(=O)O)c1-c1c(C(=O)O)csc1C,-,-,-,-,-,-
Cc1cccc(C)c1Nc1c(-c2ccccn2)nc2ccccn12,.,-,.,10µM,-,-
CC1(C)Cc2c(sc3nc(-c4cc5ccccc5o4)n(N)c(=O)c23)CO1,-,-,?,-,19,-
COc1cc2c(cc1OC)[C@H](C)N(C(=S)Nc1ccc(F)cc1)CC2,-,-,-,?,-,-
Cc1c(/C=N\NC(=O)c2c[nH]c3ccccc23)cnn1C,-,46.3,?,-,15.4,-
CC(C)NC(=O)C1CCCN(c2ncnc3onc(-c4ccc(F)cc4)c23)C1 (centres undefined),-,.,.,.,.,-
CN(C)C(=S)Nc1ccc2c(c1)OCO2,-,-,?,-,-,-
COC(=O)c1c(C)nn(-c2ccc(F)c(Cl)c2)c1-c1cc(C)on1,?,-,4.5µM,8.9µM,-,?
CN(C)c1ccc(N=Nc2nccs2)cc1,.,.,.,.,.,-
Cc1ccccc1OCc1nnc(SCC(=O)Nc2ccc3nc(SCC(=O)NC(C)(C)C)sc3c2)n1C,?,-,?,?,-,35.5µM
O=C(NCCc1ccccc1)c1nc(-c2cccs2)no1,-,90,-,-,45,-
Cc1cc(O)c(/C=N/Nc2ccccc2)c(=O)o1,?,-,-,-,20,-
CCOc1ccc(NC(=O)CN(C)C(=O)C2CC(=O)N(CCc3ccc(OC)c(OC)c3)C2)cc1OCC (centres undefined),-,.,-,-,.,-
O=C1N(Cc2cccnc2)C[C@@H]2C[C@@H](c3ccc4nsnc4c3)N3CCC[C@@]123,-,-,?,-,-,-
CN(C)C(CNC(=O)c1ccc(C2SCCS2)cc1)c1ccccc1 (centres undefined),-,55,-,-,35,-
Cc1cc2cc(CCNC(=O)c3ccc(S(=O)(=O)N4CCCC4)cc3)c(=O)[nH]c2cc1C,-,-,?,?,-,-
Nc1nc(NC(=O)c2ccccc2Cl)nn1-c1ccccc1,-,-,-,-,-,-
CCCc1nn(C)c(C(=O)Nc2ccccc2)c1Cl,?,72.1,?,-,91.8,?
CC(=O)c1ccc(S(=O)(=O)N2CCC(NC(=O)c3ccccc3)CC2)cc1,.,-,.,-,-,-
CC(C)n1c(SCC(=O)Nc2nc3c(s2)CCCC3)nc2c1c(=O)n(C)c(=O)n2C,?,-,?,-,-,25µM
CCOC(=O)c1sc(=NC(=O)c2cccc(C)c2)n(C)c1C,?,123,-,-,24,-
SMILES,LASV entry inh,Shiga toxin inh,Marburg entry inh,HCV inh,Cycloheximide cs,FMDV inh
Cc1cccc(CSc2ncnc3ccccc23)c1,-,62,-,?,22,-
O=C(CSc1nnc(CNC(=O)c2ccccc2F)o1)c1ccc(Cl)cc1,-,-,-,-,-,-
COc1ccccc1CNc1ncnc2c1cnn2-c1ccc(C)cc1,-,.,.,.,.,-
C/C(=C\c1ccccc1)C(=O)N1CCN(c2cccc(C(F)(F)F)c2)CC1,-,-,-,-,-,?
CCCCc1c(O)nc(SCC(=O)NCC2CCCO2)[nH]c1=O (centres undefined),-,-,-,-,-,-
Cc1ccc2[nH]c3c(c2c1)CN(C(=O)CN1CCN(c2cccc(C)c2C)CC1)CC3,?,-,?,6.31µM,-,?
COc1ccc(CC(=O)N/N=C/c2ccc(-c3ccc(F)cc3)o2)cc1OC,?,-,?,-,-,-
CCOC(=O)N1CCN(C(=O)c2cc(COc3ccc(OC)cc3Cl)on2)CC1,?,105.2,?,-,69.5,-
C/C(=N\Nc1ccc(F)cc1)c1ccncc1,-,-,-,-,24,-
CC(C)(Cl)C1Cc2cc3ccc(=O)oc3cc2O1 (centres undefined),-,47,-,-,31,.
COc1ccc(-c2ccc(CN3C(CC(C)C)C(=O)N(Cc4cn(CC5CCCCC5)nn4)CCS3(=O)=O)cc2)cc1OC (centres undefined),.,.,.,.,.,-

# Bioassay records as filed in PubChem.
